High-throughput results deposited in PubChem by Johns Hopkins Ion Channel Center.
KCNQ2 pot = KCNQ2 (rat) channel potentiation. CHO-K1 KCNQ2, FluxOR thallium flux fluorescence; active compounds read high. B-score at 10 µM. O88943. actives 0.54% (n = 310,000);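 active = fluorescence ratio B-score at least 3 SD of library B-scores, with initial fluorescence B-score within 3 of them, cut at about 5.3 in these data; same plate scores as AID 2156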;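 also: B-score of peak minus minimum over baseline fluorescence ratio after K+ and Tl+ stimulus; positive B-score means potentiation of KCNQ2 with more thallium influx and brighter signal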
KCNQ2 block = inhibitors of rat KCNQ2 potassium channel; CHO-K1 KCNQ2, FluxOR thallium flux, 20 min; active compounds read low; actives 1.1% (n = 310,000); O88943; B-score at 10 µM; AID 2156;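 active = fluorescence ratio B-score at most minus 3 library SDs, with starting brightness B-score within 2 library SDs, cut at about -5.5 in these data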
Kir21 conf inh = confirmation of mouse Kir2.1 potassium channel inhibitors; shares compounds with KCNQ2 pot; Kir2.1-expressing cells, FluxOR thallium flux fluorescence; active compounds read low; Tl flux remaining, % of negative control (active compounds read low), % at 10 µM; actives 41% (n = 2,300); AID 2032;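 active = Primary-screen hit whose thallium flux fell at least 3 control SD below untreated wells in both duplicates, with normal baseline fluorescence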;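 also: 0% = blank wells without stimulus and 100% = stimulated no-compound controls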
Target sequence (P35561 whole entry, looked up): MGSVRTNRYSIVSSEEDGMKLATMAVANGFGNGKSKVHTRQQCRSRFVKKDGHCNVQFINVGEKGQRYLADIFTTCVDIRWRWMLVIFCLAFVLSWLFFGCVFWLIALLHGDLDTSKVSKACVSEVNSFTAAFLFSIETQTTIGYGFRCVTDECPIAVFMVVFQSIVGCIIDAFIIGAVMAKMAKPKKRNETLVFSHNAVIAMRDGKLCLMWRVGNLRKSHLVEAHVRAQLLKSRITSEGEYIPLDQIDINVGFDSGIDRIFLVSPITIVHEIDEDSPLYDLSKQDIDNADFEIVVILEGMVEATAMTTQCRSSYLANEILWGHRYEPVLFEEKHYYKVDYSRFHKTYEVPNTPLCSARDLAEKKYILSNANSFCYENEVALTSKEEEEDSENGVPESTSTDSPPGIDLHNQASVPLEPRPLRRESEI
HEK293 Tl flux = counter-screen for Kir2.1 inhibitors: effect in parental HEK293 cells; shares compounds with KCNQ2 pot; FluxOR thallium flux fluorescence; 0% = unstimulated blank wells; FluxOR signal as % of negative control (100 = no effect), % at 10 µM; actives 19% (n = 2,300); AID 2105;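 active = dye signal at least 3 control SD above or below untreated wells in both duplicates, raw fluorescence within 3, either direction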;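 also: percent is based on the flux ratio of peak minus minimum fluorescence over baseline F0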
CHO-K1 ctr = alters thallium flux in parental CHO-K1 cells, KCNQ2 counter-screen; shares compounds with KCNQ2 pot; FluxOR thallium flux fluorescence; zero = vehicle mean+3SD, 100% = vehicle-minus-blank window; activity increase over 3SD of controls, % at 10 µM; actives 43% (n = 1,200);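 active = signal rise of at least 3 SD above the untreated control mean, in both duplicate wells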;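 also: counter screen of KCNQ2 potentiator hits so any rise reflects channel-independent effects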
KCNQ1 sel pot = tests whether KCNQ2 potentiators also act on human KCNQ1 | shares compounds with KCNQ2 pot | CHO KCNQ1 stable, FluxOR thallium flux fluorescence; beyond 3SD, as % of vehicle-control signal | activation over 3SD threshold, % at 10 µM | actives 28% (n = 1,200);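 active = fluorescence ratio rise of at least 3 SD of vehicle wells above their mean, in both replicate wells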;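 also: 0% = vehicle mean plus 3 SD and 100% = vehicle minus unstimulated blank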
KCNQ2 pot conf = confirmation of rat KCNQ2 potassium channel potentiators. shares compounds with KCNQ2 pot. CHO-KCNQ2 cells, FluxOR thallium flux fluorescence. potentiation, less the hit threshold, % at 10 µM. actives 68% (n = 1,200);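 active = fluorescence ratio rising 3 SD or more over the vehicle control mean in both replicates, plus primary screen hit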;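 also: peak minus minimum thallium fluorescence divided by baseline after K/Tl stimulus; 0% = vehicle mean plus 3 SD and 100% = vehicle minus unstimulated blank difference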
Kir2-1 sel = tests whether KCNQ2 potentiators also affect mouse Kir2.1; shares compounds with KCNQ2 pot; HEK293 Kir2.1, FluxOR thallium flux fluorescence; activity over 3SD threshold, % at 10 µM; actives 2% (n = 1,200);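 active = fluorescence ratio rise of at least 3 SD above the vehicle-control mean, seen in both replicates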;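 also: 0% = vehicle mean plus 3 SD and 100% = vehicle minus no-stimulus blank window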
KCNQ2 W236L pot = KCNQ2 potentiators acting on retigabine-insensitive rat KCNQ2 W236L mutant. shares compounds with KCNQ2 pot. CHO KCNQ2-W236L, automated patch clamp current. current increase over 3SD of negative controls (%), active compounds read high, % at 25 µM. actives 10% (n = 940). AID 2558;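 active = current increase at least 3 SD of the untreated controls above them in both duplicate recordings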
Active calls of the source: *. Most compounds without a hit are left out; they make up all but 1.6% or so of the library.

O=C(Nc1ccc(Cl)cc1Cl)c1n[nH]c(Cn2cncn2)n1 was read as KCNQ2 pot 7.1*, KCNQ2 block inactive, Kir21 conf inh inactive, HEK293 Tl flux inactive, CHO-K1 ctr -11, KCNQ1 sel pot 50*, KCNQ2 pot conf -9, Kir2-1 sel -23 and KCNQ2 W236L pot inactive.
`CCOc1cccc(NC(=O)CSc2nncn2N)c1` gave KCNQ2 block inactive.
Screening O=C(NCC1(c2ccccc2)CCCC1)C(=O)NCC1(c2ccccc2)CCCC1 returned KCNQ2 block inactive.
For CCCOc1cccc(C2C(C(=O)c3cc4ccccc4o3)=C(O)C(=O)N2c2cc(C)on2)c1 (centres undefined) the results were KCNQ2 block inactive.
For Cc1ccc(OCC(=O)NCCCNC(=O)c2cnccn2)cc1C the results were KCNQ2 pot 1.7 and KCNQ2 block inactive.
`CCOC(=O)c1[nH]c(CSc2nnc(-c3ccc(OC)cc3)o2)c(C(=O)OCC)c1C` gave KCNQ2 block inactive.
`Cc1cccn2c(=O)c3cc(S(=O)(=O)c4ccc(Br)cc4)c(=N)n(C4CCCC4)c3nc12` gave KCNQ2 pot 0.14, KCNQ2 block inactive, Kir21 conf inh inactive and HEK293 Tl flux inactive.
Screening CCOC(=O)c1ccc(NC(=O)C(C)NS(=O)(=O)c2ccc(OC)cc2)cc1 (centres undefined) returned KCNQ2 pot 5.8*, KCNQ2 block inactive, Kir21 conf inh inactive, HEK293 Tl flux inactive, CHO-K1 ctr 34*, KCNQ1 sel pot -3, KCNQ2 pot conf -44 and Kir2-1 sel -39.
`COc1cccc(C(=O)NNC2=C(C(=O)C(F)(F)F)CCC2)c1` gave KCNQ2 pot 6.4*, KCNQ2 block inactive, Kir21 conf inh inactive, HEK293 Tl flux inactive, CHO-K1 ctr 3.0*, KCNQ1 sel pot -7, KCNQ2 pot conf 21*, Kir2-1 sel -28 and KCNQ2 W236L pot inactive.
`CCCCCCCCNc1ncnc2ccccc12` gave KCNQ2 block inactive, Kir21 conf inh inactive and HEK293 Tl flux 128%*.
Screening Cc1cc(C(F)(F)F)nn1Cc1n[nH]c(=S)n1-c1ccc(F)cc1 returned KCNQ2 pot 0.62 and KCNQ2 block inactive.
For Brc1nnc2n1-c1ccccc1Sc1ccccc1-2 the results were KCNQ2 pot 1.9, KCNQ2 block inactive, Kir21 conf inh 28%* and HEK293 Tl flux 66%*.
CC(C)CC(=O)/C(=C\c1ccc(Cl)cc1Cl)n1cncn1 was read as KCNQ2 pot -5.6, KCNQ2 block -5.6*, Kir21 conf inh 44%* and HEK293 Tl flux inactive.
Fc1ccc(-c2cc(C(F)(F)F)nc(-n3cncn3)n2)cc1 was read as KCNQ2 pot 6.2*, KCNQ2 block inactive, Kir21 conf inh inactive, HEK293 Tl flux inactive, CHO-K1 ctr -11, KCNQ1 sel pot -11, KCNQ2 pot conf 19*, Kir2-1 sel -14 and KCNQ2 W236L pot inactive.
Screening COc1cccc(-c2nnc(Nc3nc4c(F)cccc4s3)o2)c1 returned KCNQ2 pot 9.7*, KCNQ2 block inactive, Kir21 conf inh inactive, HEK293 Tl flux 234%*, CHO-K1 ctr -7, KCNQ1 sel pot 37*, KCNQ2 pot conf 29*, Kir2-1 sel -22 and KCNQ2 W236L pot inactive.
O=C(NCc1ccco1)c1cc2c(s1)CSC2 was read as KCNQ2 block inactive.
`CC(C)CCOP(=O)(c1ccc(N(C)C)cc1)C(O)c1ccc(N(C)C)cc1` (centres undefined) gave KCNQ2 block inactive.
For Cc1ccc(C(=O)NCCN2C3=NC[C@H](Cc4ccc(O)cc4)N3C[C@H]2Cc2ccc(O)cc2)cc1Br the results were KCNQ2 pot 0.05 and KCNQ2 block inactive.
For CCC(C)NC(=O)CCCCCn1c(=O)[nH]c2cc(OC)c(OC)cc2c1=O (centres undefined) the results were KCNQ2 pot 1.2 and KCNQ2 block inactive.
`CCCCN(C(=O)c1ccc(-c2ccc([N+](=O)[O-])cc2)o1)c1c(N)n(CCCC)c(=O)[nH]c1=O` gave KCNQ2 block inactive.
Screening COc1cccc2c1CCc1c-2nc2ccccc2c1C(=O)O returned KCNQ2 pot 0.66 and KCNQ2 block inactive.
Screening C#CCNC(=O)C1=C[C@@H](c2ccc(C#C)cc2)C[C@@H](OCc2ccc(CO)cc2)O1 returned KCNQ2 block inactive, Kir21 conf inh 66%* and HEK293 Tl flux inactive.
Screening CC(C)CN(C(=O)COC(=O)CNC(=O)c1sc2ccccc2c1Cl)C1CCS(=O)(=O)C1 (centres undefined) returned KCNQ2 pot 0.6, KCNQ2 block inactive, Kir21 conf inh inactive and HEK293 Tl flux 75%*.
Screening O=C(Cc1ccccc1)Nc1cccc(N2CCCC2)c1 returned KCNQ2 pot 6*, KCNQ2 block inactive, Kir21 conf inh inactive, HEK293 Tl flux inactive, CHO-K1 ctr -23, KCNQ1 sel pot -7, KCNQ2 pot conf 21*, Kir2-1 sel -27 and KCNQ2 W236L pot 0.1%*.
CCC1C(=O)C(CC)C(c2ccccc2)NC1c1ccccc1 (centres undefined) was read as KCNQ2 block inactive.
O=C(Nc1ccc(OCc2ccccc2)cc1)Nc1cccnc1 was read as KCNQ2 pot 7.2*, KCNQ2 block inactive, Kir21 conf inh inactive, HEK293 Tl flux inactive, CHO-K1 ctr -25, KCNQ1 sel pot 64*, KCNQ2 pot conf 11*, Kir2-1 sel -31 and KCNQ2 W236L pot inactive.
O=C(CN1C(=O)NC(Cc2ccccc2)C1=O)Nc1ccc(F)cc1 (centres undefined) was read as KCNQ2 pot 0.14 and KCNQ2 block inactive.
Screening O=C(/C=C/c1ccccc1Cl)Nc1ccccc1 returned KCNQ2 block inactive.
`CCOc1ccccc1NC(=O)c1nc(S(=O)(=O)Cc2ccccc2)ncc1Cl` gave KCNQ2 pot 1.9 and KCNQ2 block inactive.
Screening O=c1cc(CN2CCOCC2)nc(C2CC2)[nH]1 returned KCNQ2 pot 0.21 and KCNQ2 block inactive.
